Values without a mark were called inactive. Where a call stands in place of a potency, no number is given. Calls of active or inactive are those of the source. The call rests on the fitted dose curve.

Results on 40 compounds are retold here after PubChem BioAssay (Tox21).

Sequence of Acetylcholinesterase (Homo sapiens) (P22303 whole entry, looked up): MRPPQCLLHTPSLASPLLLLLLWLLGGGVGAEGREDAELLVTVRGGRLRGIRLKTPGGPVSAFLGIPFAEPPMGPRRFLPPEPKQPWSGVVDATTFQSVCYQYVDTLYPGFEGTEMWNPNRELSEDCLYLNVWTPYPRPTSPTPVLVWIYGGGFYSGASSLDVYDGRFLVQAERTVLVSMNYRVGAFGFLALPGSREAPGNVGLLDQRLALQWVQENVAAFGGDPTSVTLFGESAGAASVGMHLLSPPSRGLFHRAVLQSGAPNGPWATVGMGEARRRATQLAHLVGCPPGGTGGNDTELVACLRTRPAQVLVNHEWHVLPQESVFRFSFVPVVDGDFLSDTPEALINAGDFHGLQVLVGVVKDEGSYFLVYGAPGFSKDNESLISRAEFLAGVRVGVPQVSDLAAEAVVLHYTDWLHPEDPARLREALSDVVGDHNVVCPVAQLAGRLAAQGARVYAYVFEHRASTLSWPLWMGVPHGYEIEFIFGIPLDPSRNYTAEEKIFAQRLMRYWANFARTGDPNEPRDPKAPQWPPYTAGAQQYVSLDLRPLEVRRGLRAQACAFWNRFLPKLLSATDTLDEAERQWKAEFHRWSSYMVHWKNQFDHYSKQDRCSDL

The assay has as its target Acetylcholinesterase (Homo sapiens) (UniProt P22303). Nature of the assay: Acetylcholinesterase (AChE) small molecule antagonists: enzyme-based qHTS assay with human liver microsomes (AID 1347399). Further: nearly all actives have a fitted effect of over 60% in size. The following applies: Potency: qHTS inhibition; outcome: qHTS inhibition; series mostly up to 115 µM. In outline:
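Recombinant human AChE (50 mU/mL in the enzyme mix) and human liver microsomes (0.25 mg/mL final) were preincubated with compound and NADPH (0.25 mg/mL final) for 30 min at 37 C. Acetylthiocholine/DTNB was then added; thiocholine was read colorimetrically after 10 min at room temperature.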
For orientation: In qHTS, concentration-response curves come from the screen itself.
`CC(=O)Oc1ccc2c(c1)CC[C@@H]1[C@@H]2CC[C@]2(C)[C@@H](O)CC[C@@H]12`: the Potency result is “inactive”.

Consider `CC(=O)Nc1ccc(S(=O)(=O)Nc2ccc([N+](=O)[O-])cc2)cc1`, for which the Potency result is “inactive”.

As to `CO[Si](CCCn1c(=O)n(CCC[Si](OC)(OC)OC)c(=O)n(CCC[Si](OC)(OC)OC)c1=O)(OC)OC`, the Potency result is “inactive”.

Regarding `CCCCCCCOC(=O)CCC`, the Potency entry was “inactive”.

`c1ccc2cc(Nc3ccc(Nc4ccc5ccccc5c4)cc3)ccc2c1`: the Potency result was “inactive”.

For `O=C1c2ccccc2C(=O)C1c1ccc2cc(S(=O)(=O)O)cc(S(=O)(=O)O)c2n1`, the Potency entry is “inactive”.

`CC(C)COC(=O)/C=C/c1ccccc1`: the Potency result was “inactive”.

On to `O=S(=O)(O)CCO`, for which the Potency result was “inactive”.

For the compound `c1ccc(SSc2ccccc2)cc1`, the Potency entry is “inactive”.

On to `Cc1onc(-c2ccccc2)c1C(=O)Cl`, for which the Potency entry was “inactive”.

Turning to `O=Cc1ccc(C(=O)O)cc1`, the Potency result was “inactive”.

For `C=CCOC(=O)/C=C\C(=O)OCC=C`, the Potency entry is “inactive”.

With `CCn1c2ccccc2c2ccccc21`, the Potency result was “inactive”.

For the compound `CCOCCOCCO`, the Potency result is “inactive”.

With `CCCCCCCCCCCC(=O)OC`, the Potency entry was “inactive”.

As to `COCc1c(C(C)C)nc(C(C)C)c(/C=C/[C@@H](O)C[C@@H](O)CC(=O)O)c1-c1ccc(F)cc1`, the Potency result is “inactive”.

As to `CN(C)[C@@H]1C(=O)C(C(N)=O)=C(O)[C@@]2(O)C(=O)C3=C(O)c4c(O)cccc4C[C@H]3C[C@@H]12`, the Potency result was “inactive”.

In the case of `C/C=C/C(=O)N(CC)c1ccccc1C`, the Potency result was “inactive”.

Consider `O=C(O)Cn1cnnn1`, for which the Potency entry is “inactive”.

For the compound `F[B-](F)(F)F`, the Potency result is “inactive”.

With `CC(=O)[O][Al][O]C(C)=O`, the Potency result is “inactive”.

`[Cl][Sc]([Cl])[Cl]`: the Potency entry is “inactive”.

`CCOC(=O)[C@H](CCc1ccccc1)N[C@@H](C)C(=O)N1C(=O)N(C)C[C@H]1C(=O)O`: the Potency result was “inactive”.

Consider `CC(=O)/C=C/C1=C(C)CCCC1(C)C`, for which the Potency entry was “inactive”.

In the case of `CC(=O)Oc1ccccc1C(=O)Nc1ncc([N+](=O)[O-])s1`, the Potency entry was “inactive”.

On to `CC(=O)OC/C=C(/C)CCC=C(C)C`, for which the Potency result was “inactive”.

Turning to `O=C(Cn1ccnc1[N+](=O)[O-])NCc1ccccc1`, the Potency result is “inactive”.

In the case of `COC(C)(C)CCCC(C)CC=O` (stereo not given), the Potency entry is “inactive”.

Consider `O=C1c2ccccc2C(=O)C1c1nc2ccccc2c(Br)c1O`, for which the Potency result was “inactive”.

Take `CCCCCC/C=C/C(=O)OC`: the Potency entry was “inactive”.

As for `c1ccc(Cc2ccccc2)cc1`, the Potency result is “inactive”.

As for `C[C@]12CCC(=O)C=C1CC[C@@H]1[C@@H]2CC[C@@]2(C)[C@H]1CC[C@]2(O)C(=O)CO`, the Potency result was “inactive”.

Turning to `CCOC(=O)C(F)(F)F`, the Potency entry was “inactive”.

`CCCCCCCCCCCCCCCCCBr`: the activity change, negative = inhibition is -2.26% [at 23.6 µM].

With `Nc1nnc(-c2cccc(Cl)c2Cl)c(N)n1`, the Potency entry was “inactive”.

On to `Cc1c(OCC(F)(F)F)ccnc1CS(=O)c1nc2ccccc2[nH]1` (stereo not given), for which the Potency result is “inactive”.

On to `CCCCCCCCCCC(CO)CCCCCCCC` (stereo not given), for which the Potency entry is “inactive”.

Consider `C1COCCN1`, for which the Potency entry was “inactive”.

Regarding `CCCCCCCCS`, the Potency entry is “inactive”.

Turning to `CCCCCCCCCCCCCCBr`, the Potency result is “inactive”.
